Data: PubChem BioAssay (NCI)
About 83,000 compounds went through this panel and 20% of them were active in at least one assay; those are over-represented in the sample as a whole.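 Negative percent growth values reflect cell death: -40 means 40% of the cells present at the start died, and -100 means all died.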 Unmarked numbers belong to inactive results. Calls of active or inactive are those of the source. How the source made its calls: active means growth percent below 10; inactive means the rest.

How the values were obtained:
Assay in all cases: NCI-60 one-dose screen, 48 h (100 = growth as untreated, 0 = no growth, -100 = all killed)
NCI-H23 lung = settings: 10 µM unless noted
NCI-H226 lung = settings: 10 µM unless noted
NCI-H322M lung = settings: 10 µM unless noted
NCI-H460 lung = settings: 10 µM unless noted
HOP-92 NSCLC = settings: 10 µM
NCI-H522 lung = settings: 10 µM
A549/ATCC NSCLC = settings: 10 µM unless noted
786-0 renal = settings: 10 µM unless noted
COLO 205 colon = settings: 10 µM unless noted
DU-145 prostate = settings: 10 µM unless noted
K-562 leukemia = settings: 10 µM unless noted
MDA-MB-231 breast = settings: 10 µM unless noted
RXF 393 renal = settings: 10 µM unless noted
SF-268 CNS = settings: 10 µM unless noted
SF-295 CNS = settings: 10 µM unless noted
SF-539 CNS = settings: 10 µM unless noted
UACC-257 melanoma = settings: 10 µM unless noted
MALME-3M melanoma = settings: 10 µM unless noted
M14 melanoma = settings: 10 µM unless noted

SMILES	growth (NCI-H23 lung)	growth (NCI-H226 lung)	growth (NCI-H322M lung)	growth (NCI-H460 lung)	growth (HOP-92 NSCLC)	growth (NCI-H522 lung)	growth (A549/ATCC NSCLC)	growth (786-0 renal)	growth (COLO 205 colon)	growth (DU-145 prostate)	growth (K-562 leukemia)	growth (MDA-MB-231 breast)	growth (RXF 393 renal)	growth (SF-268 CNS)	growth (SF-295 CNS)	growth (SF-539 CNS)	growth (UACC-257 melanoma)	growth (MALME-3M melanoma)	growth (M14 melanoma)
COc1ccc2c(c1)/C(=C/c1c(-c3cc(OC)c(OC)c(OC)c3)nc3sccn13)C(=O)N2	99.1%	97%	92.3%	108%	31.7%	86.5%	110%	95.7%	107%	88%	87.3%	66.1%	82.4%	107%	93.2%	91.9%	101%	–	–
C#CCCCCCCC[C@@H]1OC(=O)[C@H]([C@@H](C)CC)NC(=O)[C@H]([C@@H](C)CC)NC(=O)CC(=O)[C@@H]1C	99.8%	89%	99.6%	103%	78.1%	92.5%	105%	101%	112%	106%	96.5%	89.9%	104%	91.9%	98.9%	97.5%	117%	92.9%	93.9%
NC(N)=N/N=C/c1cccc(Br)c1	97.6%	88.7%	91.2%	104%	88.9%	100%	98.8%	94.2%	90.2%	118%	93.6%	105%	95.8%	–	99.3%	101%	106%	100%	92.8%
O=C(Nc1cccc2[nH]c(C(F)(F)F)nc12)c1ccc(F)cc1	83.7%	86.1%	101%	55%	-9.1% (active)	51.3%	72.8%	91.9%	95.1%	88.3%	24.8%	83.7%	88%	86.1%	86.6%	80%	89.7%	74%	92%
O=C(Cc1ccccc1[N+](=O)[O-])c1ccc2c(c1)OCO2	99.3%	97.1%	103%	101%	82%	91.7%	98.1%	94.3%	116%	106%	94.1%	109%	104%	94.1%	96.1%	101%	98.7%	96.1%	103%
CCN(CC)CCCNc1c2ccc(Cl)cc2nc2ccc(OC)cc12	-34.9% (active)	-6.37% (active)	-18.9% (active)	1.68% (active)	-27.8% (active)	-52% (active)	-32.4% (active)	9.99% (active)	-72.3% (active)	5.08% (active)	-21.9% (active)	-39.5% (active)	-57.9% (active)	-10.1% (active)	-21.7% (active)	-65.7% (active)	33.4%	-59.7% (active)	-79% (active)
COC(=O)c1ccc2[nH]c(O)c(C(=Nc3ccc(N(C)C(=O)CN4CCN(C)CC4)cc3)c3ccc(OC)cc3)c2c1	28.1%	25.8%	38%	14.8%	38%	17.4%	16%	21.7%	0.878% (active)	21.1%	4.93% (active)	23.6%	-24.8% (active)	21.3%	37.6%	-0.308% (active)	48.9%	6.81% (active)	14.3%
CC(C)OC(=O)Nn1cnc2ccccc21	98.4%	106%	122%	114%	95.6%	103%	117%	96.7%	130%	103%	96.7%	117%	108%	120%	103%	95.2%	109%	–	–
Cc1ccc2c(c1)C(=O)CCS2	100%	101%	93.5%	117%	89.1%	95.2%	97.2%	101%	98.2%	107%	114%	94.2%	115%	112%	108%	87.3%	102%	85%	96.1%
Cc1ccc([C@@H]2C[C@H](O)Cc3ccccc3N2)s1	90.7%	124%	110%	101%	78.8%	117%	104%	114%	98.8%	111%	101%	102%	126%	106%	107%	97.4%	100%	104%	125%
Cc1nc(NC(=O)NC2CCCCC2)sc1C(=O)NN	101%	103%	101%	112%	-17.1% (active)	0.452% (active)	102%	113%	119%	109%	154%	97.9%	112%	101%	103%	113%	101%	-7.04% (active)	94.9%
C/C(=N\Nc1ccc(Cl)cn1)c1ccc2ccccc2n1	21%	-5.19% (active)	16.4%	3.21% (active)	34.4%	11.9%	4.29% (active)	12.9%	9.81% (active)	19.9%	5.97% (active)	31.5%	30.5%	10.3%	2.94% (active)	3.44% (active)	-19.9% (active)	10.6%	0.159% (active)
NNC(=O)CNc1ccc2ccccc2c1	101%	109%	115%	113%	70.4%	98.5%	115%	105%	109%	95.8%	86.8%	104%	-7.3% (active)	120%	118%	95.4%	105%	98.9%	-100% (active)
CCCCN(CCCC)CC(O)CN(CC)CC (configuration not stated)	99.6%	96.3%	97.6%	114%	93.4%	95.3%	99%	104%	99.3%	113%	92.4%	95.8%	104%	106%	–	108%	105%	–	95%
O=S(=O)(Cc1cccc2c(CS(=O)(=O)c3ccc(Cl)cc3)cccc12)c1ccc(Cl)cc1	98%	107%	86.7%	72.4%	97.1%	96.4%	84.3%	119%	83%	91.2%	83.2%	97.3%	109%	92.5%	–	94.3%	107%	–	102%
COc1cc(CNC(=O)CCCC/C=C/C(C)C)ccc1OCc1nnc(Nc2ccccc2F)o1	63.8%	64.5%	86.1%	80.3%	56.4%	60.3%	105%	12%	104%	88.7%	60.4%	63.9%	68.8%	45.5%	48%	48.2%	98.2%	–	99.7%
COc1nc(OC)nc(-c2cc(C(=O)c3ccc(Br)cc3)n3cc(C)cc(C)c23)n1	48.1%	34.3%	81.8%	34.8%	33.9%	57.7%	51.3%	12%	–	76.3%	91.1%	49.8%	11.9%	55.4%	48.7%	26.2%	94.8%	54.1%	90.3%
